Source: PubChem (The Scripps Research Institute Molecular Screening Center)
PLCb3 inh = inhibitors of human phospholipase C beta3 | inhibition, % at 12.2 µM | 370,000 tested, 0.18% active | AID 720704 | Purified PLC-beta3, fluorogenic substrate, fluorescence | Q01970; in the data active = inhibition above about 11%;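 note: 0% = median of compound wells on plate and 100% = full blocker control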
proKLK7 act = activates the human kallikrein-7 zymogen | AID 652039 | activation, % at 7 µM | P49862 | 370,000 tested, 0.9% active | purified proKLK7, EDANS-DABCYL substrate fluorescence; 100% is mature enzyme control, 0% vehicle;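 active = activation above the mean of all tested compounds plus 3 SD, computed per campaign excluding outliers beyond control limits, cut at about 13% in these data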
Target sequence (P49862 whole entry, looked up): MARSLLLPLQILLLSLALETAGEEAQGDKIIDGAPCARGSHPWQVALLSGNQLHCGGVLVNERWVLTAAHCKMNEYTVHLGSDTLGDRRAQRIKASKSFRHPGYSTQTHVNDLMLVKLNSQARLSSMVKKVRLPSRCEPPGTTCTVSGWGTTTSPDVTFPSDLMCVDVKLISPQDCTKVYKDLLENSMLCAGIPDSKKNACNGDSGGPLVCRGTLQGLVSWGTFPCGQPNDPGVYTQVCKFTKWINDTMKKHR
ADAM17 inh = ADAM17 inhibition, QFRET primary screen; P78536; recombinant ADAM17, EDANS/DABCYL FRET peptide cleavage; inhibition, % at 6.95 µM; 370,000 tested, 0.83% active; AID 720648;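 active = inhibition above the mean of compounds lying between control limits plus 3 SD, set per campaign, cut at about 8.5% in these data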;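 note: 0% = DMSO-only wells as the low control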
PLC-gamma1 inh = blocks human PLC-gamma1 enzyme activity; AID 720700; 370,000 tested, 0.84% active; purified PLC-gamma1, fluorogenic substrate, fluorescence; inhibition, % at 12.2 µM; in the data active = inhibition above about 9.5%
ADAM10 inh = inhibits human ADAM10. recombinant ADAM10, EDANS/DABCYL FRET peptide cleavage, 3 h. 370,000 tested, 0.62% active. AID 720582. inhibition, % at 7 µM;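 active = inhibition above a per-campaign cutoff equal to the mean of compounds falling between control-based bounds plus 3 SD, cut at about 20% in these data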;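 note: 0% = DMSO wells while the 100% control is not disclosed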
ADAM10 confirm = human ADAM10 inhibition, confirmation. AID 743208. 2,100 tested, 1% active. shares compounds with ADAM10 inh. inhibition, % at 6.95 µM. ADAM10 QFRET peptide cleavage, EDANS fluorescence;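 active = inhibition above about 20% chosen separately for each screening run, limit read from the data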;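 note: 0% = DMSO wells and 100% = marimastat wells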
ADAM17 ctr = ADAM17 inhibition, counter-screen for ADAM10 exosite hits; shares compounds with ADAM10 inh; ADAM17 QFRET peptide cleavage, EDANS fluorescence; inhibition, % at 6.95 µM; 2,100 tested, 0.5% active;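 active = mean triplicate inhibition above the solvent-only control wells' mean plus 3 SD, cut at about 12% in these data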;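 note: 0% = DMSO wells and 100% = marimastat wells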
Starred values were filed as active, the others as inactive; i = inactive; nt = not tested or not shown. Only some compounds are listed: those with a hit (about 2.9% of all), similar ones and a draw of the others.

SMILES | PLCb3 inh | proKLK7 act | ADAM17 inh | PLC-gamma1 inh | ADAM10 inh | ADAM10 confirm | ADAM17 ctr
C/C(=N/NC(=O)c1ccncc1)c1cc2ccc(O)cc2oc1=O | i | 8 | i | -445 | i | nt | nt
Oc1ccc(C[C@H]2CNC(=S)N2C[C@H]2CCCN2C[C@H](Cc2ccccc2)N2C[C@H](Cc3ccc(O)cc3)N(CCc3ccccc3)C2=S)cc1 | 5 | 0 | 7 | 4 | 28* | 12 | 4
Cc1cccc(OC(=O)Nc2ccc(C(=O)O)c(O)c2)c1 | -2 | 0 | -5 | 0 | -21 | nt | nt
COc1ccc(N2C(=O)c3ccccc3C2O)cc1 (stereo not given) | -5 | 0 | -3 | -6 | 5 | nt | nt
O=C(Nc1ccccc1)c1cc(N2CCOCC2)nc2ccccc12 | -360 | 12 | -39 | -305 | -136 | nt | nt
Cc1ccc(CSc2nnc(CNc3ccc(F)cc3)o2)cc1 | 2 | 1 | 5 | -1 | 26* | 2 | 1
COc1ccc([N+](=O)[O-])cc1NC(=O)Nc1cccc(Cl)c1 | 3 | 0 | 2 | 3 | 11 | nt | nt
O=c1[nH]c2cc(C(F)(F)F)ccc2n1-c1cc(C(F)(F)F)ccc1O | 3 | 1 | 3 | 0 | 20* | 0 | -1
CCn1c(C(O)c2cc(OC)c(OC)c(OC)c2)nc2ccccc21 (stereo not given) | -6 | 0 | -4 | 3 | 10 | nt | nt
CCCCn1c(N)c(N(CCC(C)C)C(=O)c2ccc(N3CCCC3=O)cc2)c(=O)[nH]c1=O | -3 | 0 | -3 | -4 | 63* | 4 | 3
COc1ccc(-c2n[nH]c(C)c2-c2ccc(Cl)cc2)c(O)c1 | -1 | 0 | 8 | 0 | 20* | 5 | 3
COc1ccc(C2NC(=S)N(Cc3ccc(Cl)cc3)C(C)=C2C(C)=O)cc1 (stereo not given) | 0 | 0 | 6 | 3 | 22* | 3 | 2
COc1ccc(OC)c(NC(=O)Cc2csc(NC(=O)Nc3ccccc3OC)n2)c1 | -7 | 0 | 4 | 1 | 5 | nt | nt
O=S(=O)(NCc1ccc(Cl)c(Cl)c1)c1cc(Cl)ccc1N1CC[C@@H](O)C1 | -5 | -1 | 8 | -1 | 21* | 7 | 2
COc1ccc(Oc2coc3cc(OC(=O)/C=C/c4ccccc4)ccc3c2=O)cc1 | -25 | 1 | -9 | -20 | -26 | nt | nt
O=c1oc2c(CN3CCOCC3)c(O)ccc2c2ccccc12 | -198 | 1 | -5 | -172 | 0 | nt | nt
COc1ccccc1NC(=O)Cc1csc(NC(=S)Nc2ccccc2)n1 | -2 | -1 | 3 | 0 | 21* | 6 | 2
CC1=C(C(=O)NCCCOC(C)C)C2(CCC(C)CC2)OC1=O (stereo not given) | 2 | 1 | 1 | 3 | -3 | nt | nt
O=[N+]([O-])c1ccccc1-c1nc(-c2ccc(Br)o2)no1 | 6 | 0 | 5 | 2 | 23* | 1 | 1
CC[C@@H](CCCc1ccccc1OC)CCS(=O)(=O)C(C)(C)C | 1 | 0 | -2 | -1 | 1 | nt | nt
CN1C(=O)C2(OCC(COc3ccc(Cl)cc3)O2)c2ccccc21 (stereo not given) | -1 | 0 | 3 | 0 | 8 | nt | nt
Oc1cccc(/C=N/N(Cc2ccccc2)c2ccccc2)c1 | -14 | 0 | 9 | 0 | 22* | 13 | 5
CCCNC(=O)C1(C)CCCN(Cc2noc(-c3c(C)noc3C)n2)C1 (stereo not given) | -1 | 0 | -1 | 1 | -4 | nt | nt
O=c1[nH]c(C2CCN(S(=O)(=O)/C=C/c3ccccc3)CC2)nc2c1nnn2Cc1ccc(F)cc1 | -3 | 0 | 8 | 5 | 29* | 2 | 2
CC(C)C[C@@H](CN1CCCC1CN1C(=S)NC[C@@H]1Cc1ccc(O)cc1)N1C[C@H](Cc2ccc(O)cc2)N(CCc2ccccc2)C1=S (stereo not given in full) | 6 | 0 | 11* | 3 | 33* | 14 | 3
SMILES | PLCb3 inh | proKLK7 act | ADAM17 inh | PLC-gamma1 inh | ADAM10 inh | ADAM10 confirm | ADAM17 ctr
Nc1nc(SCC(=O)Nc2cccc([N+](=O)[O-])c2)n[nH]1 | 10 | 0 | 2 | 7 | -12 | nt | nt
COc1ccc(-c2nnc(SC(C(=O)c3c[nH]c4ccccc34)c3ccccc3)n2N)cc1OC (stereo not given) | 2 | -1 | 8 | 4 | 22* | 5 | 1
COc1ccc(CCNC(=O)c2ccc(=O)[nH]n2)cc1OC | -1 | -1 | -2 | 4 | 6 | nt | nt
Cc1ccc(OC(=O)c2ccc3snnc3c2)cc1 | 8 | 1 | 3 | 4 | 5 | nt | nt
Fc1ccc(NC(=S)Nc2cc(-c3ccccc3)[nH]n2)cc1Cl | -9 | 0 | 5 | -1 | 22* | 10 | 3
COc1ccc(NC(=S)N(Cc2ccc(C(=O)O)cc2)Cc2ccc(OC)c(OC)c2)cc1 | -1 | 0 | 2 | 2 | -9 | nt | nt
C[C@@H](c1ccccc1)N1C[C@@H](COCc2ccccc2)Oc2cc(N3CCC[C@H]3C(N)=O)ccc2S1(=O)=O | 5 | 0 | 7 | 6 | 22* | 5 | 1
COc1ccc(NS(=O)(=O)c2cc(C)ccc2OC)cc1OC | 0 | -1 | -2 | -3 | 5 | nt | nt
CN1CCN(c2ccccc2NC(=O)c2ccc(-c3cccc(Cl)c3)o2)CC1 | -52 | -3 | 3 | -30 | 3 | nt | nt
O=C(NC1CCCC1)c1ccc2c(c1)N(Cc1ccc(F)cc1)CCS2 | -498 | -34 | -269 | -331 | i | nt | nt
Cc1noc(C)c1COc1cccc(C(=O)OCCOc2ccc(F)cc2)c1 | -3 | 1 | 5 | 0 | 26* | 4 | 1
CCOP(=O)(OCC)C(O)c1cc(OC)c(OC)c(OC)c1 (stereo not given) | 3 | 0 | 1 | -2 | 1 | nt | nt
O=C(O)CCC(=O)NNC(=O)c1cccc(Cl)c1 | -2 | -1 | -1 | -2 | -3 | nt | nt
COc1cc2c(cc1OC)C(c1ccccc1)N(C(=O)c1ccccc1F)CC2 (stereo not given) | 2 | 0 | -1 | 8 | 21* | 1 | 0
NNC(=O)c1cccn(Cc2cccc(C(F)(F)F)c2)c1=O | -9 | 6 | -6 | -7 | -5 | nt | nt
S=C(Nc1ccc(Cl)c(Cl)c1)N1CCN(c2ccccn2)CC1 | -7 | 0 | -4 | 1 | 6 | nt | nt
NC(=O)[C@@H]1CC2(CC(c3cccc(NC(=O)CC(c4ccccc4)c4ccccc4)c3)=NO2)CN1C(=O)COc1ccc(Cl)cc1 (stereo not given in full) | 2 | 0 | 8 | 7 | 23* | 14 | 4
